Measurements: PubChem BioAssay AID651821 (The Scripps Research Institute Molecular Screening Center, 2012)
Among all 370,000 compounds or so, about 4,700 (1.3%) were called active. The sample holds actives, similar compounds and a random draw of the others, so the mix is not that of the screen.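 How the source made its calls: active means inhibition above the plate cutoff, the mean of all test compounds on that plate plus 3 SD (cut at about 35% in these data); inactive means the rest.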

assay: binders of r(CAG) RNA repeats, primary screen, biochemical, fluorescence (AID 651821); settings: r(CAG) RNA repeat, TO-PRO-1 dye displacement fluorescence; at 3 µM; active compounds read high;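 further: 0% = DMSO alone and 100% = 100 µM mitoxantrone as full dye displacement; higher means more dye released from RNA so lower well fluorescence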

inhibition, active:
COc1ccc(COC(=O)NC(C(=O)O)c2ccccc2)cc1 (configuration not stated) 41.2%
Cc1cccc(C)c1NC(=O)C(c1ccc(C(F)(F)F)cc1)n1c(=O)c(-c2ccco2)nc2ccccc21 (configuration not stated) 34.8%
COc1cccc(/C=N/Nc2ccc(S(=O)(=O)Nc3ccccc3C(=O)O)cc2[N+](=O)[O-])c1O 93.8%
Cc1ccc(C(=O)/C=C/Nc2ccc(S(=O)(=O)Nc3onc(C)c3C)cc2)cc1 48.3%
O=C(N/N=C/c1cccnc1)c1cc2ccccc2cc1O 46.1%
NS(=O)(=O)c1ccc(N=Nc2c(O)[nH]c3ccc(Br)cc23)cc1 51.6%
CO[C@@H]1[C@@H](OC(N)=O)[C@@H](O)C(Oc2ccc3c(O)c(NC(=O)c4ccc(O)c(CC=C(C)C)c4)c(=O)oc3c2C)OC1(C)C (some centres not stated) 49.8%
O=C(NC(=S)Nc1ccccc1C(=O)O)c1ccc(-c2ccc(Br)cc2)o1 69.5%
Cc1ccc(-n2ncc3c(Nc4cccc(C(=O)O)c4)ncnc32)cc1 40.9%
Cc1c(C)c2c(OCC(=O)N[C@@H](C(=O)O)c3ccccc3)cc3c(c2oc1=O)CCC(C)(C)O3 41.1%
CCOc1ccc(-n2c(O)c(/C=N/Nc3nnc(C)c(=O)[nH]3)c3ccccc3c2=O)cc1 47.2%
O=C(Nc1nncs1)c1ccccc1NS(=O)(=O)c1cccs1 36.4%
CCc1nnc(NS(=O)(=O)c2ccc(N=Cc3c(C)[nH]n(-c4ccc(C)cc4)c3=O)cc2)s1 56.7%
Cc1ccc(NC(=S)NNC(=O)CSc2nnc(SCc3ccccc3Cl)s2)cc1 47.2%
Cc1ccc(N=C2NC(=O)/C(=C/C=C/c3ccco3)S2)cc1C 58%
CC1(C(=O)NS(=O)(=O)c2cccs2)CCN1C(=O)Cc1ccc(-c2ccccc2)cc1 (configuration not stated) 40.2%

inhibition, inactive:
O=[N+]([O-])c1cc(S(=O)(=O)Nc2cccc(Cl)c2)ccc1N=Nc1c(O)[nH]c2ccccc12 8.1%
COc1ccnc(NC(=S)N2CCN(c3ncc(C(F)(F)F)cc3Cl)CC2)c1 2.94%
CC[C@@H]1Cc2cc(O)ccc2C2=C1c1ccc(O)cc1C[C@H]2CC 6.76%
CSCC[C@H](NC(=O)OC(C)(C)C)C(=O)N/N=C/c1cc2ccc(C)cc2nc1Cl 3.07%
COC(=O)Cc1csc(/N=C/c2c(O)n(-c3cccc(C(F)(F)F)c3)c(=O)c3ccccc23)n1 -0.9%
CN1CCc2ccccc2C1Cc1ccccc1NC(=O)c1sc2ccccc2c1Cl (configuration not stated) -0.7%
COC(=O)[C@]12C[C@H](CC(=O)N3CCN(C(=O)C4CC4)CC3)C(=O)N(CCC3=CCCCC3)C1=C[C@H](C(C)C)O[C@@H]2C1CC1 3.85%
COC(=O)c1cccc(N(C(=O)c2ccco2)C(C(=O)NC2CCCC2)c2ccco2)c1 (configuration not stated) -6.24%
C#Cc1ccc(NC(=O)C2(C)CCN2C(=O)Cc2ccc(-c3ccccc3)cc2)cc1 (configuration not stated) 9.25%
CC1=CC=CC2=N/C(=N\S(=O)(=O)c3ccc(F)cc3F)c3ccccc3CN12 -1.16%
COC(=O)C1=C(C)N(Cc2ccccc2C(F)(F)F)C(=NCc2ccc(OC)cc2)NC1c1cccc(C(F)(F)F)c1 (configuration not stated) 1.76%
CCOC(=O)C(NC(=O)CC(C)C)(Nc1sc2c(c1C(N)=O)CCCC2)C(F)(F)F (configuration not stated) -6.2%
CC(C)CNC(=O)OCc1cn(Cc2ccc(F)cc2)nn1 0.38%
Cc1ccc(SC(C)C(=O)NCc2ccc(F)cc2)cc1 (configuration not stated) -0.76%
COc1ccc(C(CNC(=O)c2ccc(S(=O)(=O)Nc3ccccc3C)cc2)N2CCOCC2)cc1 (configuration not stated) -3.71%
O=C(O)c1ccc(N=NN2CCOCC2)cc1 3%
Cc1ccc(S(=O)(=O)N[C@H](CO)C(C)C)cc1 2.22%
CCOC(=O)/C=C/c1ccccc1O 0.7%
CC(=O)C1=C(C)N(Cc2ccc(Cl)cc2)C(=S)NC1c1ccc(F)cc1 (configuration not stated) 5.48%
Cc1cc(NCCc2c[nH]c3ccccc23)ccc1Oc1cccnc1 7.17%
CC(=O)Nc1ccc(CN2CCC(Oc3ccc(C(=O)N4CCCC4)cc3)CC2)cc1 -7.88%
Nc1nc2c(ncn2[C@@H]2O[C@H](C(=O)N[C@H](Cc3ccccc3)C(=O)NCC3CCCCC3)[C@@H](O)[C@H]2O)c(=O)[nH]1 6.66%
COc1ccc(OC)c(S(=O)(=O)Nc2ccccc2F)c1 -3.01%
Nc1ncnc2c1ncn2C1OC(CO)CC1O (configuration not stated) 0.74%
CCOC(=O)c1nnn(CC(=O)Nc2cccc(F)c2)c1C(=O)OCC -2.22%
O=C(CSc1nc2ccccc2nc1N1CCCCC1)N1CCN(S(=O)(=O)c2cccc([N+](=O)[O-])c2)CC1 12%
CCOCCCNC(=O)C(NC(=O)Cc1c[nH]c2ccccc12)c1ccc(OC)cc1 (configuration not stated) -4.93%
O=c1[nH]c(-c2ccccc2)cn1C1CCN(Cc2ccc(-c3nc4ccc(F)cc4nc3-c3ccccc3)cc2)CC1 14.3%
C/C(Cc1ccccc1)=N\NC(=O)CNC(=O)c1cccc(Br)c1 1.32%
Cc1cc(Br)cn2c(Cc3ccccc3C(F)(F)F)c(-c3ccc(C#N)cc3)nc12 7.42%
OC(c1ccccc1)c1nc(-c2cnc3ccccc3c2)cs1 (configuration not stated) 16.2%
Cc1cc(=O)[nH]c(SCC(=O)Nc2ccc(Cl)cc2C)n1 4.47%
Cc1cc(=O)oc2c3c(cc(OCC(=O)N[C@H](C(=O)O)c4ccccc4)c12)OC(C)(C)CC3 33.1%
COc1ccc(CN2C(CC(=O)Nc3cccnc3)c3ccc(C(F)(F)F)cc3S2(=O)=O)cc1 (configuration not stated) 1.65%
Cc1[nH]c2ccc(S(N)(=O)=O)cc2c1C 2.18%
O=C(CN1CCCc2ccccc21)NCc1ccc(F)cc1 5.24%
C=CCN1C(C(=O)OC)CN(Cc2cn(Cc3ccccc3)nn2)CCS1(=O)=O (configuration not stated) 3.76%
CCOc1ccc(N/C(N)=N/c2nc(C)c(C)c(=O)[nH]2)cc1 1.99%
Cc1ccc(S(=O)(=O)NCCCn2ccnc2)cc1C(=O)NC(C)C -1.64%
CC(=O)C1(C(=O)Nc2nccs2)CC(c2ccccc2C(F)(F)F)=NO1 (configuration not stated) 2.46%
COC(=O)c1ccc(NC(=O)CSc2nc(N)c(NC(=O)c3ccc(Br)o3)c(=O)[nH]2)cc1 8.43%
CC(C)CNc1cccc2c1S(=O)(=O)N(Cc1cn(Cc3ccccc3C(F)(F)F)nn1)Cc1ccccc1O2 7.51%
O=C(NCc1ccccc1)[C@H]1CCCN1C(=O)[C@@H]1CCCN1C(=O)c1ccc(Cl)cc1Cl 1.95%
CC1CN(S(=O)(=O)c2ccc(C(=O)Nc3sccc3C(N)=O)cc2)CC(C)O1 (configuration not stated) 11.2%
O=C(Nc1cccc(F)c1)N1C2CCC1CC(O)(c1cccnc1)C2 (configuration not stated) -2.98%
O=C(NC(=S)Nc1ncccn1)c1ccccc1Br -2.07%
Cc1ccc(S(=O)(=O)N(C)C)cc1NC(=O)/C=C/c1cccs1 0.22%
CCOc1c(Br)cc(/C=C2\C(=O)N(CCC#N)N=C2C)cc1OC 16.2%
CC(=O)N1CCC(C(=O)Nc2nc(-c3ccccc3)ns2)CC1 6.24%
COC(=O)c1c(C)oc2ccc(N(C(=O)Oc3ccccc3)S(=O)(=O)c3ccccc3)cc12 5.17%
O=S(=O)(c1ccccc1)N1CCC(c2nc3ccccc3o2)CC1 0.56%
C=CCN1C(=O)N(Cc2ccccc2)c2ccccc2S1(=O)=O -0.57%
CC(CCN1CCC(C(O)(c2ccccc2)c2ccccc2)CC1)Oc1ccc(C(F)(F)F)cc1 (configuration not stated) 2.52%
COC(=O)[C@]12C[C@H](CC(=O)NCc3ccc(OC)c(OC)c3)C(=O)N(Cc3ccccc3)C1=C[C@H](C(C)C)O[C@@H]2C1CC1 1.35%
Cc1ccc(C(=O)C2CCN(CC(=O)NCCC(C)C)CC2)cc1 -4.12%
Cc1csc(CN(C)C(=O)CC2C(=O)NCCN2CC(C)(C)C)n1 (configuration not stated) -3.94%
COC(=O)c1cc(S(=O)(=O)N2CCN(C(=O)C3CCCO3)CC2)cn1C (configuration not stated) 1.73%
Cc1cc(NS(=O)(=O)c2ccc(NC(=O)C(C)Oc3cccc(C)c3C)cc2)nc(C)n1 (configuration not stated) 18.4%
CC(=O)c1c(C)[nH]c(C(=O)OCC(=O)Nc2sc3c(c2C#N)CCCC3)c1C 19.6%
COc1ccc(C(C(=O)NCc2ccccc2)n2c(=O)c(-c3ccccc3)nc3ccccc32)cc1 (configuration not stated) 7.82%
CN1C(=O)c2cc(NS(C)(=O)=O)ccc2OC[C@@H]2O[C@@H](CC(=O)NCc3ccc(-c4ccccc4)cc3)CC[C@H]21 4.86%
CC(=O)N1CCc2cc(S(=O)(=O)NCCC(=O)N3CCCC3)ccc21 0.89%
O=C(NC1CCC1)c1ccc(C#Cc2cccc(F)c2)c[n+]1[O-] 1.31%
CN1CCCCC(NC(=O)C(C)(C)C)C1=O (configuration not stated) 2.33%
O=C(O)c1c(NC(=O)N2CCCC2)sc2c1CCCC2 3.93%
C=CCN1[C@H](CC(C)C)COc2cccc(N3CCCC3)c2S1(=O)=O 8.14%
